Screens (PubChem)
mHTT-CaM PPI inh = mutant huntingtin-calmodulin interaction inhibitors – biochemical, AlphaScreen, primary screen. P42858. AlphaScreen His-mHTT/GST-CaM binding, luminescence. inhibition, % at 15 µM. 190,000 tested, 3.6% active. AID 1671202, 2021;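 also: 0% = both proteins with DMSO and 100% = one protein alone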
Pf apPOL inh = Pf-apPOL inhibitors, biochemical, fluorescence; Recombinant Pf-apPOL, molecular beacon fluorescence, 1.5 h; 210,000 tested, 0.25% active; inhibition, % at 10 µM
* hit, by the source's call; nt = no result shown. In the library only some 3.6% were active in any assay of this set; here they are far more common. Rule as the data show it: active = inhibition above about 50%; inactive = the rest.

SMILES	mHTT-CaM PPI inh	Pf apPOL inh
O=C(NCCn1nc(-c2cccs2)ccc1=O)C1c2ccccc2Oc2ccccc21	-15.0	-6.7
Cc1ccc(Nc2nccc(C3CCCN(C(=O)C(C)(C)C)C3)n2)cc1 (configuration not stated)	38.6	-2.9
O=C(NCc1ccc2c(c1)OCO2)c1ccc(-c2cccc(F)c2)nc1	-5.4	-1.2
Cc1cc(O)c(C(C[N+](=O)[O-])c2ccc(Cl)cc2Cl)c(=O)o1 (configuration not stated)	3.0	1.6
COc1ccc(-c2[nH]ncc2-c2cnc(C)s2)c(O)c1	7.4	-17.6
CC(=O)N1CCN(c2nc3c(s2)CC(C(=O)NCCCN2CCCC2)CC3)CC1 (configuration not stated)	13.2	2.1
Cn1c(C(=O)N2CCN(c3ccc(F)cc3)CC2)cc2c1CCN(Cc1ccccc1)C2	84.8*	3.4
Cc1ccc(N=Cc2ccc([N+](=O)[O-])cc2[N+](=O)[O-])cc1	12.0	-2.7
CCN1c2cc(Cl)ccc2C(=O)NC12CCN(C(=O)NCc1ccc(C)cc1)CC2	-2.5	-3.4
COc1ccc(C(=O)Nc2ccc(I)cc2C)cc1OC	2.0	-3.7
CCOc1ccc(CNS(=O)(=O)c2ccc3[nH]c(=O)sc3c2)cc1OC	0.0	0.1
Cc1cc(C)cc(N(CC(=O)Nc2ccc(F)c(Cl)c2)S(C)(=O)=O)c1	56.4*	-1.3
Cc1cc(I)ccc1Nc1c([N+](=O)[O-])cc([N+](=O)[O-])c2cccnc12	46.0	-3.6
NS(=O)(=O)c1ccc(NS(=O)(=O)c2ccc(NC(=S)Nc3ccccc3)cc2)cc1	10.9	nt
O=C1Nc2ccccc2N(O)N1c1ccccc1F	-3.0	-3.5
CSc1ccccc1NC(=O)c1cc2nc(-c3ccco3)cc(C(F)(F)Cl)n2n1	7.0	-1.7
CC(=O)Nc1c2ccc([N+](=O)[O-])cc2n2c(C)nc3ccc(Cl)cc3c12	-2.0	-5.4
COc1ccccc1N1CCN(CC(O)COc2ccc(Cl)cc2C)CC1 (configuration not stated)	74.7*	21.0
O=C1C2C3c4ccccc4C([N+](=O)[O-])(c4ccccc43)C2C(=O)N1CCCCO (configuration not stated)	17.7	-2.2
CCC(=O)Nc1cccc(-c2noc(C3CCCN(C(=O)c4ccccc4C)C3)n2)c1 (configuration not stated)	5.2	-4.1
COc1ccccc1NC1=CC(=NS(=O)(=O)c2cccs2)c2ccccc2C1=O	91.0*	-14.9
CCCC(CCC)C(=O)N1CCc2c(c(C(=O)NCc3ccc(F)cc3)nn2C)C1	76.8*	-5.0
Cc1ccccc1CC(=O)N1CCC(CCOc2ccncc2)CC1	4.9	-2.6
Cc1ccc(S(=O)(=O)N=C2C=C(N3CCOCC3)C(=O)c3ccccc32)cc1	84.0*	1.4
COc1cccc(C2CC(=O)Nc3n[nH]c(-c4ccccc4)c32)c1 (configuration not stated)	12.9	0.8
SMILES	mHTT-CaM PPI inh	Pf apPOL inh
Cc1ccc(C(=O)N2CCN(Cc3noc4ccccc34)CC2)cc1	3.1	-3.2
COc1ccc(-c2cc3nc4c(c(=O)n3[nH]2)CN(S(=O)(=O)c2ccccc2)CC4)cc1	20.5	11.0
CC1=NN(c2ccccc2)C(=O)/C1=C/N1CCCCC1	2.0	-1.5
COc1ccc(Cl)cc1NC(=O)CCN1CCN(C)CC1	0.2	55.4*
Cc1cc(C)cc(OCCNC(=O)COc2ccc3c(c2)OCO3)c1	29.5	2.0
O=C1CC(c2cccs2)CC2=C1C(c1ccc(Cl)c(Cl)c1)Nc1ccccc1N2 (configuration not stated)	77.0*	-2.7
Cc1[nH]c2ccccc2c1C(C[N+](=O)[O-])c1cc(Cl)c2c(c1)OCO2 (configuration not stated)	62.0*	1.0
Brc1cccc(C2C=C(c3cccs3)Nc3ncnn32)c1 (configuration not stated)	13.0	65.4*
N#Cc1cc(Cc2ccc(N)c(C#N)c2)ccc1N	2.4	-38.5
COc1cc2c(C)[nH]c(=O)c(CC(=O)Nc3ccccc3)c2cc1OC	64.8*	-3.4
O=C(Cn1cnc(-c2cccs2)cc1=O)Nc1cccc2nsnc12	-12.3	-2.6
COc1ccc(C2CC(=O)Oc3c(C(CCN4CCCCC4)c4ccc(N(C)C)cc4)c(OC)cc(OC)c32)cc1 (configuration not stated)	100.8*	1.4
c1ccc(-c2nnc(-c3cccnc3N3CCOCC3)o2)cc1	-7.5	-9.3
COc1cccc(NC2=C(N(C)C)C(=O)c3ccccc3C2=O)c1	57.6*	0.9
Cc1ccc(CN2CCc3nc(N4CCC(C)CC4)ncc3C2)cc1C	71.8*	1.8
CN1CC(=Cc2ccco2)C(=O)C(=Cc2ccco2)C1	nt	71.2*
COc1cc([N+](=O)[O-])cc2c1NC(c1ccccc1)C1CC=CC21 (configuration not stated)	45.9	8.6
Cc1[nH]nc(SCC(=O)Nc2cccc(Cl)c2)c1[N+](=O)[O-]	5.0	4.3
CCCC1(C)N=C(c2ccc(OCC)cc2)CC(c2ccccc2O)N1 (configuration not stated)	17.0	-3.2
O=C(Nc1c2c(nn1-c1ccc(F)cc1)CS(=O)C2)c1cccc(F)c1 (configuration not stated)	-1.0	-2.4
Fc1ccc2c(c1)Sc1ccccc1N2	73.6*	-10.4
CC(Cl)C(=O)Nc1c(Cc2ccccc2)nc2ccccn12 (configuration not stated)	44.0	71.6*
N#CC1=C(N)OC(c2ccccc2)=C(n2cnc([N+](=O)[O-])c2)C1c1cccnc1 (configuration not stated)	-1.0	-2.1
Cc1ccc2[nH]c(C)c(CCC(=O)NC3CCCCC3)c2c1	17.3	1.1
COc1ccccc1NC(=O)N1CCC2(CC1)Nc1cc(F)ccc1-n1cccc12	56.5*	-8.7
SMILES	mHTT-CaM PPI inh	Pf apPOL inh
CCc1nnc(NC(=O)CSc2nnc(COc3ccc(Cl)cc3Cl)o2)s1	1.0	-2.5
CCn1c(/C(C#N)=C/c2ccc(OC)cc2)nc2ccccc21	10.0	-1.7
Cc1ccnc(N2CCCC(C(=O)N3CCN(c4cccc(C(F)(F)F)c4)CC3)C2)n1 (configuration not stated)	78.1*	2.1
Fc1ccc(C2=NC(c3ccccc3)=Nc3ccccc3N2)cc1	4.0	-2.0
Cc1ccc(C(=O)Nc2ccc3c(c2)OCO3)cc1	47.0	0.5
COc1ccc(C2/C=C\CN(C(=O)c3ccccc3)CC(=O)N2Cc2ccc(F)cc2)cc1 (configuration not stated)	31.0	-1.4
COCCN=C1Nc2ccccc2NC12CCCN(C(=O)c1ccccn1)C2 (configuration not stated)	5.3	-5.9
COc1ccccc1OCC(=O)Nc1ccc(C(C)=O)cc1	-3.5	8.2
COC(=C(Cl)Cl)C(=C1NCCN1)[N+](=O)[O-]	-9.0	8.7
COc1cc(/C=C2\NC(=O)N(c3cccc(Cl)c3)C2=O)ccc1Oc1ccc([N+](=O)[O-])cn1	7.0	1.1
Cc1ccc(C)c(N2CCN(C(=O)CCCN3C(=O)CCn4nc(C)cc43)CC2)c1	26.8	-2.9
COc1ccccc1C1SC(NC(C)=O)=NN1C(C)=O (configuration not stated)	5.0	39.8
